Data published in article PMC5540273 (PLoS ONE, 2017).

Assays:
Conditions in all cases: concentration: 1 μM, replicates: in singlicate; n = 1
RIOK1 = system: RIOK1
RIOK2 = system: RIOK2
RIOK3 = system: RIOK3
RIPK1 = system: RIPK1
RIPK2 = system: RIPK2
RIPK4 = system: RIPK4
RIPK5 = system: RIPK5
ROCK1 = system: ROCK1
ROCK2 = system: ROCK2
ROS1 = system: ROS1
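Note: KINOMEscan kinase panel screen.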

Row | SMILES | %Inh (RIOK1) [%] | %Inh (RIOK2) [%] | %Inh (RIOK3) [%] | %Inh (RIPK1) [%] | %Inh (RIPK2) [%] | %Inh (RIPK4) [%] | %Inh (RIPK5) [%] | %Inh (ROCK1) [%] | %Inh (ROCK2) [%] | %Inh (ROS1) [%]
1 | CN(C)CCOc1ccc(-c2cc(-c3ccc(Cl)c(O)c3)c(-c3ccncc3)[nH]2)cc1.Cl.Cl [SB-684387] | 0 | 32 | 0 | 36 | 88 | 7 | 13 | 99.2 | 98.9 | 10
2 | CN(c1ccc(NC(=O)Nc2cccc(Cl)c2)cc1)c1ccnc(N)n1.Cl [GW830707] | 0 | 0 | 0 | 0 | 1 | 5 | 0 | 53 | 35 | 12
3 | NCCC(NC(=O)c1cc(Br)c(-c2ccnc3[nH]ccc23)s1)c1ccccc1.O=C(O)C(F)(F)F.O=C(O)C(F)(F)F (centres unmarked) [GSK1307810] | 100 | 97.9 | 100 | 81 | 4 | 0 | 1 | 100 | 99.8 | 29
4 | Cc1ccc(Nc2ccnc(Nc3ccc(C)c(F)c3)n2)cc1O.Cl [GW582868] | 19 | 2 | 4 | 1 | 55 | 13 | 0 | 22 | 16 | 33
5 | Cl.Cl.NCC(NC(=O)c1cc(-c2cccnc2)c(-c2ccnc3[nH]ccc23)s1)c1ccccc1 (centres unmarked) [GSK1323434] | 60 | 54 | 57 | 10 | 26 | 16 | 0 | 99.7 | 99.4 | 20
6 | Fc1cc(Cl)ccc1Nc1ccnc2cc(-c3ccc(CN4CCSCC4)o3)ccc12 [GW560106] | 9 | 0 | 0 | 0 | 94.7 | 0 | 0 | 29 | 32 | 20
7 | Cl.Cl.NC(CNC(=O)c1cc(Br)c(-c2ccnc3[nH]ccc23)s1)c1ccccc1 (centres unmarked) [GSK1322949] | 100 | 88 | 98 | 21 | 0 | 34 | 18 | 99.6 | 99.9 | 51
8 | CC(C)c1nc(-c2ccc(F)c(NS(=O)(=O)c3c(F)cccc3F)c2)c(-c2ccnc(Nc3ccc(N4CCOCC4)nc3)n2)s1 [GSK1804250] | 30 | 13 | 84 | 0 | 97.6 | 0 | 19 | 12 | 2 | 17
9 | Nc1cccc(-c2ccc3c(N)n[nH]c3c2)c1 [GSK2193613] | 93.9 | 64 | 55 | 0 | 0 | 49 | 0 | 42 | 48 | 17
10 | O=C(Nc1n[nH]c2nc(-c3ccccc3O)ccc12)C1CC1 [SB-711880] | 43 | 0 | 33 | 70 | 0 | 40 | 0 | 0 | 0 | 0
11 | O=C(Nc1n[nH]c2nc(-c3cccc(O)c3)ccc12)C1CC1 [SB-711805] | 53 | 11 | 59 | 14 | 5 | 37 | 7 | 2 | 0 | 0
12 | Cc1cc(-c2ccnc(Nc3cccc(C#N)c3)n2)cc(C)c1O [GSK1440913] | 100 | 91.7 | 97.9 | 53 | 28 | 37 | 8 | 0 | 0 | 64
13 | Cn1cc(-c2ccc3c(c2)CCN3C(=O)Cc2cc(F)cc(F)c2F)c2c(N)ncnc21 [GSK2634140] | 39 | 15 | 13 | 99.7 | 0 | 0 | 54 | 36 | 30 | 34
14 | Nc1ncnc2scc(-c3ccc(NC(=O)Cc4cc(F)ccc4F)cc3)c12.O=C(O)C(F)(F)F [SB-731254-M] | 0 | 13 | 1 | 0 | 23 | 20 | 53 | 0 | 0 | 17
15 | COc1ccc(C2=C(Nc3cccc(O)c3)C(=O)NC2=O)cc1 [SB-390766] | 22 | 0 | 0 | 0 | 32 | 10 | 0 | 18 | 19 | 0
16 | Cc1ccccc1CC(=O)N1CCc2cc(-c3cn(C)c4ncnc(N)c34)ccc21 [GSK2603346] | 8 | 31 | 100 | 100 | 63 | 0 | 69 | 10 | 14 | 2
17 | CC(C)(C)c1ccc(C(=O)Nc2cn3cc(-n4ccnc4)ccc3n2)cc1 | 0 | 6 | 0 | 2 | 24 | 0 | 34 | 0 | 0 | 0
